PubChem BioAssay (EPA / NIEHS)
“And” between values parts separate entries of the source, which are not always exact repeats. Equal entries are not always repeated. The source made the active and inactive calls. How the source made its calls: active means hit-call score of the fitted dose curve at least 0.9, where 1 is the maximum; inactive means score below 0.9.

Experiment: BSK_BT_Bcell_Proliferation: Viability Assessment in the BioMAP Diversity Plus: BT Assay for B cell Proliferation (AID 2284227)
Conditions: primary human B cells with PBMC
Description: BSK_BT is a cell-based, multiplexed-readout assay that uses B cell and peripheral blood mononuclear cells, a human vascular primary cell co-culture, with measurements taken at 24 hours after chemical dosing in a microplate: 96-well plate.BSK_BT_Bcell_Proliferation is an assay component measured in the BSK_BT assay. It measures protein content, a form of viability reporter, as detected with absorbance signals by Sulforhodamine staining technology.Data from the assay component BSK_BT_Bcell_Proliferation was analyzed at the endpoint, BSK_BT_Bcell_Proliferation, in the positive analysis fitting direction relative to DMSO as the negative control and baseline of activity. Using a type of viability reporter, gain or loss-of-signal activity can be used to understand cellular changes in viability. To generalize the intended target to other relatable targets, this assay endpoint is annotated to the 'cell cycle' intended target family, where the subfamily is 'proliferation'.
The levels of cell surface (or secreted, indicated by the prefix "s") biomarker endpoints were measured by ELISA. Overt cytotoxicity to cells in confluent adherent cultures (all systems other than the BT system) was assessed by measuring total protein levels using sulforhodamine B (SRB) staining in parallel cultures at the time of biomarker measurements, indicated as SRB endpoints. For proliferation assays for adherent cell types, individual cell types are cultured at sub-confluence and relative cell numbers quantified by SRB staining at time points optimized for each system (48 h: 3C and CASM3C systems; 72 h: BT and HDF3CGF systems; 96 h: SAg system). SRB was performed by staining cells with 0.1% SRB after fixation with 10% TCA and reading wells at 560 nm.Viability and proliferation of PBMC (T cells) was quantified by Alamar Blue reduction for the SAg and BT systems. For PBMC viability (referred to as PBMC Cytotoxicity within the assay endpoint names), cells were plated (75,000/well in a 96-well plate) and then chemical samples added for 1 h before addition of activators, SEB and TSST-1 (20 ng/mL final concentration each). Cells were incubated for 90 h. Then, Alamar Blue (20 uL/well) (Invitrogen, Cat DAL1100) was added for 6 h, and the plates were read with a fluorescence microplate reader at 546/580 nm (excitation/emission). For PBMC proliferation, cells were plated and activated as above but incubated for only 16 h prior to addition of Alamar Blue. Plates were read after 6 h.

| SMILES | AC50 | outcome |
| --- | --- | --- |
| Oc1cccc2ccccc12 | 2.2 µM (active) |  |
| CCCCCCCCCCCCCCCCCC[N+](C)(C)C | 2.66 µM (active) |  |
| CCCCCCC(O)CCCCCCCCCCC(=O)OC (stereo not given) |  | inactive |
| OC(C(F)(F)F)(C(F)(F)F)C(O)(C(F)(F)F)C(F)(F)F | 37 µM (active) and 28.2 µM (active) |  |
| CN(C)CCC(c1ccc(Cl)cc1)c1ccccn1 (stereo not given) |  | inactive |
| CCCCCCCCCC/C=C/C1CC(=O)OC1=O (stereo not given) |  | inactive |
| Sc1nc2ccccc2s1 |  | inactive |
| CC[N+](CC)(CC(=O)Nc1c(C)cccc1C)Cc1ccccc1 |  | inactive |
| Cc1cccnc1 |  | inactive |
| Cc1cc(-n2nc3ccc(Cl)cc3n2)c(O)c(C(C)(C)C)c1 |  | inactive |
| CC(C)CC(=O)CC(C)CC(C)C (stereo not given) |  | inactive |
| CN(C)c1ccc(C(c2ccccc2)c2ccc(N(C)C)cc2)cc1 | 29 µM (active) |  |
| O=C(C(=O)c1ccccc1)c1ccccc1 |  | inactive |
| COC(=O)/C=C\C(=O)OC |  | inactive |
| CCCCCCCCCCC1CO1 (stereo not given) |  | inactive |
